Among the data in PubChem BioAssay (EPA / NIEHS) are AC50 and outcome values, retold here.

Records with an inconclusive call do not appear. Calls of active or inactive are those of the source. The calls were made as follows, unless noted: active = hit-call score of the fitted dose curve at least 0.9, where 1 is the maximum; inconclusive = response in the unintended direction; inactive = score below 0.9.

Test [1] can be described thus: STM_H9_CystineISnorm_perc: Stemina devTOX quickPredict H9 human embryonic stem cell (hESC)-based Assay for Cystine (CYSS) Metabolite Biomarker, Normalized (AID 2283713; active = hit-call score of the fitted dose curve at least 0.9, where 1 is the maximum; inactive = score below 0.9). The gist of the method: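 Undifferentiated H9 hESCs were exposed to compound for 72h, with medium and compound replaced every 24h. Final-24h conditioned medium was deproteinized and analyzed by UPLC-HRMS. Cystine EIC area was normalized to spiked C13 standard and 0.1% DMSO median.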

Test [2] is described as follows: CCTE_Shafer_MEA_dev_bursting_electrodes_number: CCTE's Neural Network Formation Assay for Number of Bursting Electrodes, Shafer Lab (AID 2284043). The method, boiled down: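 Read-out is the per-well number of electrodes bursting at least once every 2 minutes, recorded on days 5, 7, 9 and 12 and collapsed by trapezoidal area under the curve. Cultures were primary rat cortical neurons on MEA plates, treated continuously from plating.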

In test [3] the target is Retinoic acid receptor alpha (Homo sapiens) (UniProt P10276). Kind of test: NVS_NR_hRARa_Agonist: NovaScreen (NVS) Nuclear Receptor Binding Assay for human Retinoic Acid Alpha Receptor Agonism (RAR) (AID 2283361). The gist of the method: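 Readout is time-resolved fluorescence resonance energy transfer after a 2 h exposure of cell-free extracted receptor protein. Initial testing used 25 uM in duplicate, with concentration-response follow-up for active chemicals.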
Sequence of Retinoic acid receptor alpha (Homo sapiens) (P10276 whole entry, looked up): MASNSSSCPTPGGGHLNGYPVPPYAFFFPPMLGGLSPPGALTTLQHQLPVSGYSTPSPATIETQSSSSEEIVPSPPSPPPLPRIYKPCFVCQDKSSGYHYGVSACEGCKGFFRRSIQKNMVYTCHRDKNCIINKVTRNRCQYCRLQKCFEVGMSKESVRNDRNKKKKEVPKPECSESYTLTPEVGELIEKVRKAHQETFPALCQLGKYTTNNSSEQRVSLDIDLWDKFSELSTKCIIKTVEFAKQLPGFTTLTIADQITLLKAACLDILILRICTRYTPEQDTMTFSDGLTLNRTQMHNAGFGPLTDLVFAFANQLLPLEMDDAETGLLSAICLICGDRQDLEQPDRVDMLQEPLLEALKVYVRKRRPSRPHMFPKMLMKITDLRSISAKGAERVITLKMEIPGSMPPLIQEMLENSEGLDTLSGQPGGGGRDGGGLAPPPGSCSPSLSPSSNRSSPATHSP

The target in test [4] is human Matrix Metalloproteinase-2 (MMP2), MMP2 (gene 4313) (UniProt P08253). Kind of test: NVS_ENZ_hMMP2: NovaScreen (NVS) Enzymatic Assay for human Matrix Metalloproteinase-2 (MMP2) (AID 2283184). The method, boiled down: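 Cell-free recombinant MMP2 activity with a fluorescent substrate, read 1 h after dosing. Primary screen in duplicate at 25 uM; actives then run in concentration series; loss of signal fitted versus DMSO.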
Sequence of human Matrix Metalloproteinase-2 (MMP2), MMP2 (gene 4313) (P08253 whole entry, looked up): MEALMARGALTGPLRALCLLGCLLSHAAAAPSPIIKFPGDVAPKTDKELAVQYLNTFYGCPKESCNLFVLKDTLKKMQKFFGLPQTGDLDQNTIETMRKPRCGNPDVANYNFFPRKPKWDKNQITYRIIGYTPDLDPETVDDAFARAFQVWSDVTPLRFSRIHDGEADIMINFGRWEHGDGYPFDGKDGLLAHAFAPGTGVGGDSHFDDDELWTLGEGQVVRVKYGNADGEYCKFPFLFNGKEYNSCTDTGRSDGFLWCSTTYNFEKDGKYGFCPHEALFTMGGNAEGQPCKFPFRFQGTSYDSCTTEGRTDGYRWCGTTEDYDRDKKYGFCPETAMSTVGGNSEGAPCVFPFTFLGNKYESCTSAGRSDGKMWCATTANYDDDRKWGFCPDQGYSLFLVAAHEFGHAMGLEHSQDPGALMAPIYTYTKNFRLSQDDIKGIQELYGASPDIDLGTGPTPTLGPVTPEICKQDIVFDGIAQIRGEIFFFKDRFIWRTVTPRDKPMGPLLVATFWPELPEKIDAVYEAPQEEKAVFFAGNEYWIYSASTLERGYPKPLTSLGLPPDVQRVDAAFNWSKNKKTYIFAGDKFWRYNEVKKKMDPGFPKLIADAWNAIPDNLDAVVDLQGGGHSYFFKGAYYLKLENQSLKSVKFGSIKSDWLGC

The AC50 is the concentration giving half of the maximal activity seen. For `Cc1ccc(OP(=O)(Oc2ccc(C)cc2)Oc2ccc(C)cc2)cc1` (tested in a mixture with another compound), in test [1], the AC50 is 58.4 µM (active). In test [2], the compound was called inactive. For `O=C=Nc1ccccc1`, the AC50 in test [3] is 9.8 µM (active). On to `Cc1cc(C)c(C2=C(OC(=O)CC(C)(C)C)C3(CCCC3)OC2=O)c(C)c1`, for which, in test [4], the result was inactive.
